Screens (PubChem BioAssay)
The list is not random: actives were taken first. Their share in the collection is about 11%.
HCV inhibitor – inhibitors of hepatitis C virus infection; Huh7.5.1 HCVcc-Cre infection, luciferase reporter, 44 h; Potency, µM (doses to about 41.8 µM), for the others: top-dose activity change, negative = inhibition, hits mostly inhibitors; 3.4% of 340,000 active; AID 651820; also: % is scaled to controls: 0 for no effect and ±100 for the full control effect
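Cells seeded at 1,000/well and cultured 4 h, then compounds added followed by HCVcc-Cre virus (~0.5 moi). After 44 h further culture, luciferase substrate was added, plates held 15 min at room temperature, and luminescence read for 15 sec.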
NS1 function inh – blocks influenza NS1 protein function | Potency, µM (titrated, usually from 46.1 µM), for inactives: at the highest dose activity, positive = more growth | 0.4% of 270,000 active; calls by dose curve; also: actives are rising curves; nearly all actives have a fitted effect of over 50% in size
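Recovery from NS1-induced slow growth read by OD600 in budding yeast switched to galactose assay medium (pH 6.0, -URA) at 1:100 dilution. Compound 23 nl per well; the matching strain lacking NS1 serves as control.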
Pf growth 96h – P. falciparum growth inhibition at 96 hours; Potency, µM (titrated, usually from 28.7 µM), for inactives: at the highest dose activity change, negative = inhibition, most hits filed as inhibitors; AID 504834; P. falciparum luciferase reporter growth, 96 h; 6.9% of 320,000 active; also: % is scaled to controls: 0 for no effect and ±100 for the full control effect
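Erythrocytes infected with luciferase-expressing P. falciparum were dispensed at 2% hematocrit and 0.05% parasitemia (final), then incubated with compounds 96 hours at 37 C in 5% CO2. Luminescence after detection reagent addition reported growth.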
Pf growth 48h – P. falciparum growth inhibition at 48 hours (one generation); Potency, µM (top dose mostly 28.7 µM), inactives show top-dose activity change, negative = inhibition, hits mostly inhibitors; P. falciparum luciferase growth in erythrocytes, 48 h; 5.9% of 310,000 active; also: % is scaled to controls: 0 for no effect and ±100 for the full control effect
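Erythrocytes infected with P. falciparum carrying an integrated firefly luciferase reporter (2% hematocrit, 0.1% parasitemia final) were exposed to compounds in RPMI 1640 with 0.5% Albumax at 37 C, 5% CO2. Growth inhibition was scored as reduced luminescence.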
Vaccinia Venus – inhibitors of vaccinia virus (Venus reporter) | Potency, µM (titrated, usually from 36.5 µM), inactives show at the top dose activity change, negative = inhibition, actives largely listed as inhibitors | 0.46% of 330,000 active | Vaccinia virus Venus reporter expression, fluorescence; calls by dose curve; tested in A549 cells; also: % is scaled to controls: 0 for no effect and ±100 for the full control effect; nearly all actives have a fitted effect of over 30% in size
Vaccinia mCherry – vaccinia inhibition (mCherry reporter) | Potency, µM (series often up to 36.5 µM), for inactives: top-dose activity change, negative = inhibition, actives largely listed as inhibitors | 0.63% of 310,000 active | AID 720579 | Vaccinia virus mCherry reporter infection, fluorescence; calls by dose curve; tested in A549 cells; also: % is scaled to controls: 0 for no effect and ±100 for the full control effect; nearly all actives have a fitted effect of over 35% in size
Starred values were filed as active, the others as inactive. Unless noted, calls follow the shape of the dose curve; as a rule, active = well fitted inhibition curve with a large enough effect; inconclusive = small, poorly fitted or top-dose-only effect, or another doubt; inactive = no such curve, though single readings can be large or run the other way. Potency is read from the fitted curve at half-maximal effect.

How did CCOc1ccc(S(=O)(=O)NCCC(=O)NCC(c2ccc(OC)cc2)N2CCOCC2)cc1 (stereo not drawn) do in these assays?
Vaccinia Venus: -13%; Vaccinia mCherry: inactive

How did O=C(NCc1ccco1)c1ccc2c(c1)N(Cc1ccc(F)cc1)C(=O)c1ccccc1S2(=O)=O do in these assays?
Vaccinia Venus: -5%; Vaccinia mCherry: -16%

Results for CC(C)CNC(=O)c1ccccc1NC(=O)c1ccc(CN2CCOCC2)cc1 ?
HCV inhibitor: inconclusive; NS1 function inh: -9%; Pf growth 96h: 30%; Pf growth 48h: 8.3µM*; Vaccinia Venus: -10%; Vaccinia mCherry: -3%

What do the screens show for `CC(C)n1ncc2c(C(=O)N3CCN(c4ccc(F)cc4)CC3)cc(-c3ccccc3)nc21`?
HCV inhibitor: -10%; Pf growth 96h: 12µM*; Pf growth 48h: 12µM*

Results for CCCC(=O)NC(C)c1nc2ccccc2n1C (stereo not drawn) ?
HCV inhibitor: 6%; NS1 function inh: 6%; Pf growth 96h: 10%; Pf growth 48h: 26%; Vaccinia Venus: -2%; Vaccinia mCherry: inactive

How did COc1ccc(Br)cc1/C=N/NC(=O)c1cc(Br)ccc1O do in these assays?
Pf growth 96h: 5%; Pf growth 48h: 4%

Results for O=C(Cc1ccc(F)cc1)NCCc1csc(-c2ccc(C(F)(F)F)cc2)n1 ?
Vaccinia Venus: -16%; Vaccinia mCherry: -26%

Results for CC(=O)N(C(C)=O)c1c(C#N)c(C)n(-c2ccccc2)c1C(=O)c1ccccc1 ?
HCV inhibitor: 4%; NS1 function inh: -15%; Pf growth 96h: 54%; Pf growth 48h: 8%; Vaccinia Venus: inconclusive

Results for COc1ccc(NC(=O)CN(c2ccc(OC)c(Cl)c2)S(=O)(=O)c2ccccc2)c(OC)c1 ?
HCV inhibitor: inconclusive; NS1 function inh: inconclusive; Pf growth 96h: 12µM*; Pf growth 48h: inconclusive

What do the screens show for `CN(Cc1nc(-c2cccnc2)no1)S(=O)(=O)c1ccc(Br)cc1`?
HCV inhibitor: 3%; NS1 function inh: -7%; Pf growth 96h: 8.3µM*; Pf growth 48h: -8%; Vaccinia Venus: -11%

What do the screens show for `Cc1nc(N)sc1-c1csc(NCc2ccccc2)n1`?
HCV inhibitor: -26%; NS1 function inh: inconclusive; Pf growth 96h: inconclusive; Pf growth 48h: inconclusive; Vaccinia Venus: -2%; Vaccinia mCherry: -8%

How did Cc1c(/C=N/N=C2\CCC3C4CCc5cc(O)ccc5C4CCC23C)cnn1C (stereo not drawn) do in these assays?
HCV inhibitor: 2%; NS1 function inh: -3%; Pf growth 48h: inconclusive; Vaccinia Venus: -21%

How did Cc1ccc(S(=O)(=O)Nc2ccccc2C(=O)Nc2nc(-c3ccc(F)cc3)cs2)cc1 do in these assays?
HCV inhibitor: 6.3µM*; NS1 function inh: -60%; Pf growth 96h: inconclusive; Pf growth 48h: 13µM*; Vaccinia Venus: inconclusive; Vaccinia mCherry: inconclusive

How did O=C(Cn1nnc(-c2ccccc2)n1)N/N=C/c1cc([N+](=O)[O-])ccc1O do in these assays?
HCV inhibitor: inconclusive; NS1 function inh: 12%; Pf growth 96h: 10µM*; Pf growth 48h: 9%; Vaccinia Venus: 5%; Vaccinia mCherry: -5%

Results for CC(C)(C)OC(=O)NCCCC[C@@H](C(=O)N1CCN(C(=O)OC(C)(C)C)CC1)n1cc(CCC(=O)O)nn1 ?
HCV inhibitor: 22%; NS1 function inh: 4%; Pf growth 96h: 39%; Pf growth 48h: 25%; Vaccinia Venus: 1%; Vaccinia mCherry: inactive

Results for CCOC(=O)Cc1csc(NC(=O)/C=C\c2ccccc2Cl)n1 ?
HCV inhibitor: 10µM*; NS1 function inh: 1%; Pf growth 96h: 24%; Pf growth 48h: 31%; Vaccinia Venus: -6%; Vaccinia mCherry: -10%

What do the screens show for `Cc1ccc(CNC(=O)c2cc(C)nn2-c2ccccc2)cc1`?
HCV inhibitor: 12%; NS1 function inh: -5%; Pf growth 96h: 10%; Pf growth 48h: 9%; Vaccinia Venus: 6%; Vaccinia mCherry: -16%

How did CCOc1ccc2[nH]c3c(c2c1)CNCC3 do in these assays?
HCV inhibitor: -26%; NS1 function inh: 8%; Pf growth 96h: 1%; Pf growth 48h: inconclusive

Results for CC(Nc1nc(-c2ccc3c(c2)NC(=O)CO3)cs1)c1ccccc1 (stereo not drawn) ?
HCV inhibitor: 11µM*; NS1 function inh: 5%; Pf growth 96h: inconclusive; Pf growth 48h: 2%; Vaccinia Venus: -24%; Vaccinia mCherry: -26%

Results for CSc1ccc(/C=C(/NC(=O)c2ccco2)C(=O)NCc2ccco2)cc1 ?
HCV inhibitor: inconclusive; NS1 function inh: 11%; Pf growth 96h: inconclusive; Pf growth 48h: 9%; Vaccinia Venus: -18%; Vaccinia mCherry: inactive

What do the screens show for `CN(C)S(=O)(=O)c1cccc(C(=O)Nc2ccc(S(=O)(=O)N3CCCC3)cc2)c1`?
HCV inhibitor: -12%; NS1 function inh: 5%; Pf growth 96h: inconclusive; Pf growth 48h: 12µM*

Results for CN(C)C(=O)CCC(=O)N1CCCC(C(=O)c2ccc3c4c(cccc24)CC3)C1 (stereo not drawn) ?
HCV inhibitor: -7%; NS1 function inh: 4%; Pf growth 96h: 15µM*; Pf growth 48h: -2%; Vaccinia Venus: -15%; Vaccinia mCherry: -17%

Results for COc1ccc(/C=C2\Sc3ccc(C(=O)NCc4cccnc4)cc3N(C)C2=O)cc1OC ?
HCV inhibitor: 8.9µM*; Pf growth 96h: -12%; Pf growth 48h: inconclusive; Vaccinia Venus: -13%; Vaccinia mCherry: inactive

How did CN1C(=O)/C(=C/c2cccc(Cl)c2)Sc2ccc(C(=O)NCc3cccnc3)cc21 do in these assays?
HCV inhibitor: 10µM*; Pf growth 96h: inconclusive; Pf growth 48h: 9.3µM*

How did Cc1cccc(N=C2NC(=O)c3cc([N+](=O)[O-])ccc32)c1 do in these assays?
HCV inhibitor: -9%; Pf growth 96h: inconclusive; Pf growth 48h: -11%; Vaccinia Venus: -3%; Vaccinia mCherry: inactive

How did Cc1nnc2ccc(-c3cccc(NS(=O)(=O)c4ccccc4[N+](=O)[O-])c3)nn12 do in these assays?
HCV inhibitor: -8%; Pf growth 96h: 2.9µM*; Pf growth 48h: 52%; Vaccinia Venus: -11%; Vaccinia mCherry: -22%

Results for O=C1NC[C@H](c2ccccc2)N(CCCCC2CCCCC2)C1=O ?
Vaccinia Venus: inconclusive; Vaccinia mCherry: 2.2µM*
